Compound activity: PubChem BioAssay, Broad Institute
This excerpt belongs to a sample that is enriched for hits.
PRC2 inh – EZH2/PRC2 methyltransferase inhibitors, primary screen, biochemical, DELFIA time-resolved fluorescence, single point. Histone-lysine N-methyltransferase EZH2 (Homo sapiens), Q15910. PRC2 H3K27 methylation, DELFIA TRF, 1 h. inhibition, % at 12.5 µM. 57,000 tested, 0.35% active. AID 651548, 2012;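 active means mean inhibition of replicates at least 50% and every single replicate also reaching 50%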;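 further: dimethyl H3K27 on biotinylated H3 21-44 peptide detected by antibody; plate controls were median neutral control wells for no effect and median positive control wells for full effect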
Target sequence (Q15910 whole entry, looked up): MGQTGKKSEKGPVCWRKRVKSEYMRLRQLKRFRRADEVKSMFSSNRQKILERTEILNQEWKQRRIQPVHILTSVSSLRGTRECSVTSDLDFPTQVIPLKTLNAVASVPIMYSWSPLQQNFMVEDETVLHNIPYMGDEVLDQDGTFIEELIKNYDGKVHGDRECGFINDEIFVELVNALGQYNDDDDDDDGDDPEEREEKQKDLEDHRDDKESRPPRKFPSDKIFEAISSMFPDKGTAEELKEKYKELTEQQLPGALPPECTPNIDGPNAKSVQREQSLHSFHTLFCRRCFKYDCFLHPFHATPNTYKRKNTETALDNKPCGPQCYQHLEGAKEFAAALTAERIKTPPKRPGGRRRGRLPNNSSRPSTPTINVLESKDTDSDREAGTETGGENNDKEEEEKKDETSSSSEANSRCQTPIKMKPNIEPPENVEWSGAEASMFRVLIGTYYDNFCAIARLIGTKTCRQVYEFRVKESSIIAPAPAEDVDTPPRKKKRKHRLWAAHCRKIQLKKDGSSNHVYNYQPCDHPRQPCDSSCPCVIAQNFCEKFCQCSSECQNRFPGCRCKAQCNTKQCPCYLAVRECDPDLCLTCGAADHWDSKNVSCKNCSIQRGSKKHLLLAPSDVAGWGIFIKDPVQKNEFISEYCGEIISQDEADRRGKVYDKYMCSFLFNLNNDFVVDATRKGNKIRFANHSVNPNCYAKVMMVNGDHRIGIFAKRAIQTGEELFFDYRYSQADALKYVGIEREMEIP
* marks the source's active call; other numbers are inactive results.

SMILES | PRC2 inh
Brc1ccc2nc(NCc3ccccn3)nc(-c3ccccc3)c2c1 | 28.3
Cc1ccc(-c2ccc3c(c2)O[C@H](CN(C)Cc2ccc(C(=O)O)cc2)[C@H](C)CN([C@H](C)CO)S3(=O)=O)cc1 | 28.5
O=c1cc(O)cc(/C=C/c2ccc(O)c(O)c2)o1 | 86.9*
O=C(Nc1ccc(S(=O)(=O)Nc2nccs2)cc1)C1c2ccccc2Oc2ccccc21 | 40.6
CC1CC[C@]2(C(=O)OC3OC(COC4OC(CO)C(O)C(O)C4O)C(O)C(O)C3O)CC[C@]3(C(=O)O)C(=CCC4[C@@]5(C)CC[C@H](OC6OC(C)C(O)C(O)C6O)C(C)(C)C5CC[C@]43C)C2C1C (some centres undefined) | 71.2*
CCCc1cc(=O)n2[nH]c(NCc3cccc([N+](=O)[O-])c3)nc2n1 | -16.0
O=C(COc1ccccc1[N+](=O)[O-])Nc1ccc2oc(-c3ccc(Cl)cc3)nc2c1 | -12.3
COCc1cc(O)c(O)c(O)c1-c1c(COC)cc(O)c(O)c1O | 88.0*
COc1cc([N+](=O)[O-])ccc1NC(=S)NCc1cn(-c2ccccc2)nc1-c1ccccc1 | -4.1
Cc1ccc(-c2cc3ccccn3c2C(=O)CSc2nnc(C)s2)cc1 | 52.8*
C[C@@H]1CN([C@H](C)CO)C(=O)c2cc(NS(=O)(=O)c3cccs3)ccc2O[C@@H]1CN(C)Cc1ccccc1 | -6.1
O=c1c(O)c(-c2cc(O)c(O)c(O)c2)oc2cc(O)cc(O)c12 | 93.1*
O=C(CCCCC(=O)N/N=C/c1ccccc1)NO | 0.5
C=C1CCC2C(C)(CO)CCCC2(C)C1CC/C(C)=C/C(=O)O (centres undefined) | 13.5
COc1cc2c(cc1-c1coc3c4c(ccc3c1=O)OC(C)(C)C=C4)OCO2 | 5.3
COc1ccc2c(c1)c(=O)oc1cc(OCC(=O)Nc3cc(C)cc(C)c3)ccc12 | -3.0
COC(=O)c1ccccc1NC(=O)c1cccc(NC(=O)COc2ccccc2)c1C | 16.9
CS(=O)(=O)N(CC(=O)Nc1cccc(Cl)c1)c1ccc(Br)cc1 | 3.1
O=C(CCCCCC(=O)N/N=C/c1ccccc1)NO | -75.5
N#Cc1c(C(F)(F)F)cc(-c2cccs2)nc1SCC(O)COc1ccc(Cl)cc1 (centres undefined) | 15.3
Cc1ccc([N+](=O)[O-])c(OCCCSc2ncccn2)c1 | 15.9
Cc1cc(N)n(-c2ccc(Oc3ccccc3)cc2S(=O)(=O)O)n1 | 10.1
COC(=O)CCCCCCC(=O)N/N=C/c1ccc(Oc2ccccc2)cc1 | -2.6
Oc1ccc([C@H]2Oc3cc(O)cc(O)c3C[C@H]2O)cc1 | 15.6
O=C(CNS(=O)(=O)c1ccc(Br)cc1)Nc1cccc2ccccc12 | 11.1
SMILES | PRC2 inh
CC12CC(c3ccoc3)OC(=O)C1CCC1(C)C2C2OC(=O)C1(O)C1OC21 (centres undefined) | 9.7
COc1ccccc1NC(=O)c1ccc(OCC(=O)Nc2cc(Cl)cc(Cl)c2)cc1 | 10.6
CCC1(C)Cc2ccccc2-c2nc3[nH]nc(SCC(=O)Nc4ccc(OC)c(Cl)c4)n3c(=O)c21 (centres undefined) | 60.1*
COc1cccc(C#Cc2cnc3c(c2)C(=O)N([C@@H](C)CO)C[C@H](C)[C@H](CN(C)C(=O)C2CCC2)O3)c1 | 11.8
O=C(N/N=C/c1ccc(OCCO)cc1)c1ccccc1O | -6.8
CC(C)=CCC[C@H](C)C/C=N/NC(=O)CCCCCCC(=O)Nc1ccccc1O | 12.4
COc1cc(CN2CCC(C(=O)NC(C)c3ccc(OC)c(OC)c3)CC2)cc(OC)c1 (centres undefined) | 6.6
C=CCSc1n[nH]c(-c2ccc(C(F)(F)F)cc2)n1 | 20.9
O=c1c(OC2OCC(O)C(O)C2O)c(-c2ccc(O)c(O)c2)oc2cc(O)cc(O)c12 (centres undefined) | 99.3*
C=CCN1C(=O)[C@@]2(O[C@@H](CCn3cc(CCO)nn3)[C@H]([Si](C)(C)c3ccc(OC)cc3)[C@H]2C)c2cc(N3C(=O)c4cccc5cccc3c45)ccc21 | 26.3
CC1=CC(=O)OC1(O)CCC(C)CC(=O)O (centres undefined) | 100.1*
CC(C)(C)CC(=O)NCc1ccc(S(N)(=O)=O)cc1 | 0.5
COc1ccc(-c2nc(SCC(=O)Nc3ccc(Br)c(Cl)c3)n[nH]2)cc1 | 56.8*
Clc1ccc(OCCCCSc2ncccn2)cc1 | 28.3
O=C(CCCCC(=O)N/N=C/c1ccc2ccccc2c1)NO | -3.9
COCCNC(=S)N1CCN(Cc2ccco2)CC1 | -2.8
O=C(COc1ccccc1)Nc1ccc2oc(-c3cccc(Cl)c3)nc2c1 | 1.2
Cc1ccc2ccc(C(Nc3ccccn3)c3ccccc3Cl)c(O)c2n1 (centres undefined) | -15.6
COC(=O)CCCCCCC(=O)N/N=C/c1ccccc1C(=O)O | -20.5
Cc1cc(Cl)cc(Br)c1OCCCSc1ncccn1 | 62.2*
C[C@H]1O[C@@H](O[C@H]2CC[C@@]3(C)C(CC[C@]4(C)C3CC=C3C5CC(C)(C)CC[C@]5(C(=O)O)CC[C@]34C(=O)O)C2(C)C)[C@H](O)[C@@H](O)[C@H]1O (some centres undefined) | 3.4
O=C(CSc1nnc(-c2ccc(Cl)cc2)o1)Nc1cc(C(F)(F)F)ccc1Cl | -8.2
Cc1ccc(NC(=O)CSc2nc(-c3ccccc3)cc(=O)[nH]2)cc1Cl | 13.7
COc1cc(/C=N/NC(=O)CCCCCCC(=O)Nc2ccccc2O)c([N+](=O)[O-])cc1OC | -9.7
Cc1c(/C=C2\SC(=Nc3ccccc3)N(C3CCCC3)C2=O)c2ccccc2n1CC(N)=O | -48.1
SMILES | PRC2 inh
C[C@@H]1CC[C@]2(C(=O)O[C@@H]3O[C@H](CO)[C@@H](O)[C@H](O)[C@H]3O)CC[C@]3(C)C(=CCC4[C@@]5(C)C[C@@H](O)[C@H](O)C(C)(C)C5CC[C@]43C)C2[C@]1(C)O (some centres undefined) | 36.2
O=c1ccc2ccc(Oc3ncnc4scc(-c5ccc(F)cc5)c34)cc2o1 | 2.1
Cc1ccc(F)c(NC(=O)CSc2nnc(C)s2)c1 | 5.7
CC1CC(=O)[C@]2(C)CC[C@]3(C)C(C(=O)C(O)C4[C@@]5(C)CC[C@H](O)C(C)(C(=O)O)C5CC[C@]43C)C2C1C (some centres undefined) | 70.5*
COC(=O)CCCCCCC(=O)N/N=C/c1cc(OC)c(OC)cc1[N+](=O)[O-] | 0.7
O=C1c2c(O)cc(O)cc2OC(c2ccc(O)cc2)C1C1C(=O)c2c(O)cc(O)cc2OC1c1ccc(O)cc1 (centres undefined) | -7.0
CNC(=O)CN(c1cccc(Cl)c1Cl)S(=O)(=O)c1ccccc1 | 4.6
Cc1ccc(NC(=O)CSc2nc3ccccc3s2)cc1C | 55.2*
COC(=O)Nc1scc(-c2ccccc2)c1C(=O)NCc1ccco1 | 7.0
O=C(NO)c1cccc(C(=O)N/N=C/c2cccc(O)c2O)c1 | 78.5*
OCCCn1c(-c2ccc(Cl)cc2)cn2c3ccccc3nc12 | -1.3
COC(=O)C(CC#Cc1ccc2c(c1)[C@]1(C(=O)N2)[C@H](C(N)=O)[C@H]2C(=O)O[C@H](c3ccccc3)[C@H](c3ccccc3)N2[C@@H]1c1ccccc1OCCO)C(=O)OC | -31.0
COc1cccc(C#Cc2cnc3c(c2)C(=O)N([C@H](C)CO)C[C@@H](C)[C@H](CN(C)C(=O)C2CCCCC2)O3)c1 | 95.2*
Cc1ccc(C(C)C)c(OCC(=O)Nc2ncc(I)cc2C)c1 | 24.8
COc1ccc2cc(CCC(C)=O)ccc2c1 | 19.6
COc1ccccc1NC(=O)C(Cc1ccccc1)N1C(=O)C2C3c4ccccc4C(c4ccccc43)C2C1=O (centres undefined) | -2.2
CC(Sc1nc2ccccc2[nH]1)C(=O)Nc1ccc(S(N)(=O)=O)cc1 (centres undefined) | -8.0
